Assay results reported in PubChem BioAssay (NCI).
Where “and” joins values, the source holds several entries; their conditions need not be identical. Equal values may be shown once. Compounds without any hit were thinned out: in the full panel of roughly 83,000, 20% have a hit.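 Note: values are percent growth. 100 is the growth of untreated cells, values between 100 and 0 indicate rising inhibition; between -100 and 0 indicates cell death.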 Unmarked numbers belong to inactive results. Calls of active or inactive are those of the source. The calls were made as follows: active = growth percent below 10; inactive = the rest.

Columns and labels:
Assay in all cases: NCI-60 one-dose screen, 48 h (100 = growth as untreated, 0 = no growth, -100 = all killed)
Settings in all cases: 10 µM unless noted
NCI-H23 lung = system: NCI-H23 lung
NCI-H226 lung = system: NCI-H226 lung
NCI-H322M lung = system: NCI-H322M lung
HOP-62 NSCLC = system: HOP-62 NSCLC
NCI-H460 lung = system: NCI-H460 lung
NCI-H522 lung = system: NCI-H522 lung
A549/ATCC NSCLC = system: A549/ATCC NSCLC
786-0 renal = system: 786-0 renal
COLO 205 colon = system: COLO 205 colon
HOP-92 NSCLC = system: HOP-92 NSCLC

Row | SMILES | growth (NCI-H23 lung) | growth (NCI-H226 lung) | growth (NCI-H322M lung) | growth (HOP-62 NSCLC) | growth (NCI-H460 lung) | growth (NCI-H522 lung) | growth (A549/ATCC NSCLC) | growth (786-0 renal) | growth (COLO 205 colon) | growth (HOP-92 NSCLC)
1 | ClC1OC(Cl)(Cl)C(Cl)(Cl)OC1(Cl)Cl (stereo unspecified) | 98.6% | 94.7% | 100% | 104% | 128% | 89.4% | 102% | 109% | 110% | –
2 | O=[N+]([O-])c1cc(Br)c(O)c(Br)c1 | 101% | 93.5% | – | 96.9% | 107% | 92.7% | 98.9% | 102% | 112% | 95.8%
3 | O=[N+]([O-])c1c(Cl)cc(Cl)c([N+](=O)[O-])c1Cl | 98.3% | 117% | – | – | 95.8% | 36.6% | 108% | 126% | 96% | 99.6%
4 | C=C1C(=O)OC2CC3(C)OC3C3OC3C3=CC(OC3=O)C12 (stereo unspecified) | 93.8% and 101% | – | 98.7% and 101% | 96.8% and 115% | 114% and 105% | -74.9% (active) and -76.6% (active) | 93.1% and 105% | 96% and 108% | -77.1% (active) | 9.95% (active)
5 | O=C(O)c1ccccc1N(CCO)CCCl | 99% | 102% | – | 95.1% | 111% | 93.3% | 98.1% | 107% | 100% | 79.3%
6 | CC(=O)Nc1nc2c(s1)C1=CC[C@H]3[C@@H]4CC[C@H](OC(C)=O)[C@@]4(C)CC[C@@H]3[C@@]1(C)CC2 | 69.7% | 91.7% | – | 55.6% | 64.1% | 39.3% | 54% | 32% | 67.3% | 87.2%
7 | O=C=Nc1ccc(Br)cc1 | 101% | 98.8% | – | 119% | 103% | 100% | 113% | 95.5% | 111% | –
8 | CO[C@@H]([CH2][Hg][O]C(=O)c1ccccc1)[C@@H]([CH2][Hg][O]C(=O)c1ccccc1)OC | 102% | 93.2% | – | 81.8% | 103% | -53.9% (active) | 95.6% | 101% | 84.8% | 114%
9 | c1ccc2c(c1)O[As](O[As]1Oc3ccccc3O1)O2 | 43.8% | 65.2% | – | 50.6% | 54.8% | – | – | 25.3% | 50.3% | -12.2% (active)
10 | CC(=O)C(N)Cc1ccccc1 (stereo unspecified) | 98.3% | – | 106% | 85.1% | – | 91.7% | 67.9% | 96.5% | 97.8% | 86.3%
11 | COc1c(O)cc2c(c1OC)-c1ccc(SC)c(=O)cc1C(NC(C)=O)CC2 (stereo unspecified) | 21.4% | 23.1% | – | 22.2% | 3% (active) | -46.8% (active) | 46.4% | 19.1% | -44.6% (active) | –
12 | Nc1ccc2c(c1)Cc1cc(N)ccc1-2 | 92.3% | 91.4% | – | 87.1% | 93.1% | 92.8% | 84.3% | 105% | 90% | 76.5%
13 | COc1cc2c(cc1OC)-c1c3c(cc4c1[C@@H](C2)N(C)CC4)OCO3 | 51.3% | 51% | – | 44.3% | 17.3% | 5.61% (active) | 53.3% | 40.2% | 31.4% | 6.02% (active)
14 | CC1(C)C2CCC1(CS(=O)(=O)O)C(=O)C2 (stereo unspecified) | 108% and 105% | 128% and 102% | – | – | 111% and 108% | 95.4% and 107% | 96.6% and 96.8% | 101% and 98.8% | 92.9% and 132% | 66.9% and 99.9%
15 | C/C(=C\c1ccn(-c2ccc(N)c(C(F)(F)F)c2)n1)[C@@H]1C[C@@H]2O[C@]2(C)CCC[C@H](C)[C@H](O)[C@@H](C)C(=O)C(C)(C)[C@@H](O)CC(=O)O1 | 32.9% | 52% | – | 41% | 12.7% | 30.3% | 31.1% | 27.4% | -16.5% (active) | 52.4%
16 | Cc1cc[n+](CCc2ccccc2)cc1 | 90.5% and 111% | – | 96% and 96.5% | 87.9% and 114% | 110% and 103% | 94.8% and 85.5% | – | 89.7% and 100% | 127% and 119% | –
17 | COc1ccc(N)cc1OC | 105% | 107% | – | 104% | 119% | 103% | 105% | 102% | 109% | 91.2%
18 | COC(=O)CCP(CCC(=O)OC)c1ccccc1 | 102% | 104% | – | 111% | 111% | 102% | 96.8% | 102% | 118% | 109%
19 | ClCc1ccc(Cl)c(Cl)c1 | 102% | 93.7% | – | 111% | 103% | 94.2% | 107% | 95.4% | 116% | –
20 | O=S(=O)(c1ccc(O)cc1)c1ccccc1O | – | 104% | – | 101% | 105% | – | 112% | – | 112% | 100%
21 | CCOP(=O)(OCC)C(=O)N(CC)CC | 105% | 94.3% | – | 99.9% | 103% | 91.7% | 98.4% | 98% | 118% | –
22 | Cc1cc(C(C)(C)C)ccc1O | 90.9% | 92.2% | – | 102% | 105% | 102% | 104% | 111% | 107% | 94.4%
23 | CC1(C)N=C(N)N=C(N)N1c1ccc(CCC(=O)Nc2ccc(S(=O)(=O)F)cc2)cc1 | – | 65.3% | – | 47.1% | 14.5% | 23.6% | 18.9% | 21.3% | 28.8% | 70.8%
24 | O=S1(=O)OCCO1 | 96.5% | 103% | – | 103% | 103% | 96.3% | 102% | 101% | 106% | 102%
